Experimental data: PubChem BioAssay AID1347426 (Functional Genomics Laboratory (NCATS/FGL), 2020)
Among all 31,000 sequences or so, about 1,400 (4.5%) were called active. Shown is part of a subset that was picked to be rich in actives. A number with no mark means an inactive call.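 How the source made its calls: active means median seed-adjusted z-score above 1 or below -1; inactive means the rest.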

test: Novel Modifiers of Survival Motor Neuron (SMN) Protein: Gene Identification via Genome-wide siRNA Screen; settings: HEK293T SMN2-luciferase reporter, siRNA knockdown, 72 h; actives lie on both sides;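 further: luminescence tracks full-length SMN protein made from the SMN2 reporter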
Method in brief: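 Luciferase signal, proportional to full-length SMN made from an SMN2 cDNA reporter in stable HEK293T cells, was read 72 h after siRNA reverse transfection. Values were expressed as MAD scores after non-targeting-control normalization and log10 conversion; seed analysis flagged off-targets.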

Point of comparison: GAGUUGAAAAUGACAAUGATT against CLSTN1, median seed-adjusted z-score 0.0811. Against it:
- CGUACAUCCAGUGACCCUATT against MTMR4 — lower, -0.735
- GAAACCAUCGGGAAGAUUUTT against VWA2 — higher, 0.584
- GAAAUGUGGUACUAAAGCATT against RALBP1 — lower, -0.0514
- CAAUGAUCAUGGACCGUUUTT against CPEB3 — higher, 0.086
- CAAGUGCGAUAUCACCUUATT against IL4 — lower, -0.192
- GUAUCUAACUUAUCUACUATT against HTR5A — lower, -0.0687
- GGUUUCAACUGGACUUCUATT against MFSD5 — higher, 0.205
- ACAGUCUUGUGAUCAGAAATT against UHRF1 — higher, 0.231
- GACGUAACAUCAACAGAUATT against SV2B — lower, -0.43
- GGACUUAACGGUAUCCAAATT against PCDHB10 — lower, -0.09
- GCAGCUUUAACCAUUAAAATT against LTB4R — higher, 0.498
- GCAAGACAACCAUUCUGUATT against ARF4 — higher, 0.346
- GGAAACUUCUCACCUAUGATT against MAGED1 — higher, 0.524
- CCACUGUUGGAAUUAAAGATT against AOAH — lower, -0.123
- GUACAUAGAUUCUAGGCAATT against FOXJ3 — lower, -0.155
- GGCAGAUGAUGGUAUCACATT against CNGA4 — higher, 0.125
- GAAGCACAUUGUUUCCAGATT against SERGEF — lower, -0.308
- CCCUUACCUUAAUCGACGATT against CRB1 — lower, 0
- GGCUGUAUCACAUCGGUUATT against CCR2 — lower, -0.00107
- GUGCUUUGGUGGUACUAUUTT against ELOVL2 — lower, -0.456
- CAGUGGUAAGAAAGAGAAATT against NRCAM — lower, -0.0304
- GGUAAACGAGAUCAACUUUTT against DVL3 — lower, -0.57
- GGAUAUUAGUGUCGUGCAATT against ARHGEF7 — higher, 0.185
- GGAGAUUAGCAAGACCAUUTT against HOXC10 — lower, 0.000966
- AGACAGCUGCGAAUCUGGATT against MEFV — lower, 0
- GGGUUUAUAUCGAACGCAATT against RNF144B — higher, 0.642
- UGAUGCCUGUGAUACACUATT against NEU1 — lower, -0.425
- GACAGGUACUUCUAAGUCATT against AHSA1 — higher, 0.489
- GAAAUUUGCGUGUGGAGUATT against TP53 — higher, 0.214
- AUACUACGUUGAUUACAAATT against LRRTM1 — lower, -0.528
- CCAGUACCAAAGUUGAUAATT against RB1 — higher, 0.49
- CCAUCUGUUUGAACUUAGATT against TLR5 — lower, 0
- GCUAAAGAGAGAUAUGGAATT against DARS — lower, 0
- CAAAGACCCUUUAUUCGAATT against BTBD10 — higher, 0.695
- GCCUUAUUGUUACAUGGUUTT against SLC19A2 — lower, -0.679
- GCGCAGACGUGAUUGUCAATT against DAO — lower, -0.00887
- GGAGGAUCCCAUUAUACUATT against LPA — lower, -0.321
- GGAUCGCACUCAUGUGGAATT against A4GALT — lower, -0.286
- GCAGAUGGUUAUAAGCACATT against GLA — lower, -0.494
- GACCCGUUUAUACAACAAATT against MX2 — lower, -0.0346
- CUAGCAACAUGGACAUAUUTT against STS — lower, -0.392
- GGAGCAAAACAGAUCUUGATT against PINX1 — higher, 0.11
- CCUCUCUAGUAAUGCAAGATT against NAT12 — lower, -0.0807
- GCUGUGCGUUCUUCACAAATT against RAB17 — higher, 0.473
- CACUCAGACGGGACGUUCATT against SCT — lower, -0.454
- CAAUAGAUCAAGUUAUACATT against KPNA5 — lower, -0.174
- UGCUUGGCGACUUCAGUAATT against AKR1C2 — lower, -0.109
- UGGGAAUGGUAGAAACAAATT against PPIL1 — higher, 0.166
- GAGUUUUUAUGGACUCUCATT against GRIK4 — higher, 0.249
- CCAGAAAACUUGCGAAACATT against RFX4 — lower, -0.0226
- CCUCCGGAGAGAAAAAUGATT against NXF2 — lower, -0.0513
- CAUCAAAGAUUGCACUUCATT against TOMM34 — lower, -0.503
- GCCGGAAACAAAUACGUGATT against ZNF677 — lower, -0.441
- GGCACGUUCUGAUCCAGAUTT against ACADM — higher, 0.127
- GAGCAUUUGUGCGCAAGUUTT against NRP2 — higher, 0.477
- GCUCAUUCCUUCUACAAUUTT against CACNA1G — higher, 0.436
- CGAGUGAAGUGGGAUGAGATT against STARD5 — lower, -0.0333
- GCCGUUACCAUGGAACUUUTT against GSPT2 — higher, 0.846
- CACUGACUCGGAAACUGCATT against IGF2BP3 — lower, -0.636
- GCACAACUGUAGAGACAGATT against CIDEC — higher, 0.189
- GCAGAGAUCUUUGUAGUCUTT against FTSJ3 — higher, 0.437
- CGGGUAAACUAUGAGCUGATT against ADCY2 — higher, 0.173
- GCAAGGCUUUUGACGUAGATT against MAP3K6 — lower, 0
- GGAAAUUAUGUAGAACCGATT against ALDH7A1 — lower, -0.406
- CAGUGCACAGUGAAACCAATT against ADAM11 — higher, 0.102
- CCCUCGGGAUCACACUUAUTT against MFSD1 — lower, -0.0833
- GCACGAUAUAUAUAGCUAUTT against RIPK2 — higher, 0.176
- CAACAAGCGUAAGACCAAATT against SYTL5 — higher, 0.192
- GGAUCGCCCUGUAUGCUGUTT against LRTM2 — higher, 0.465
- GAAGAGCUCUUAGAGUGUATT against BCAT1 — lower, -0.604
- AGUCCUCUAUCAACCUCUUTT against RXFP3 — lower, -0.0651
- CUCCGUAUCAUAGAUGUAATT against PCDHB3 — higher, 0.304
- GAAACCAAGUCAUAUGAAATT against CRTAP — higher, 0.581
- GGAUCUACUCGGCACUCUATT against ZBTB20 — lower, -0.521
- AGACCGCACUGACAGAGGATT against BAIAP2 — lower, -0.0497
- CAAAGAACCUAUCCGCUUATT against GGA2 — lower, -0.142
- CAGUUAUGAUUGGUGGAGATT against CDC42 — lower, -0.0938
- AGAACUUGAUGCUCCGAGATT against ITGA7 — higher, 0.13
- UUCUCUCCCUAAUAAAAAUTT against AVPR2 — lower, -0.262
- GCCUACCCAUUUGUGAACATT against PEX12 — lower, -0.129
- GGUGCUGGAGUUAAUCUUATT against TP53I3 — higher, 0.244
- GGCUUAAAGACAUUGAACATT against KLHL1 — lower, 0.067
- GGACCUAGUGUGAGCAUAATT against COL14A1 — higher, 0.19
- GAUACGUACUAUGACCGAATT against TGM7 — higher, 0.244
- GCACCUUCCGCGUCAUGUUTT against BTBD2 — lower, 0.0303

For UCACAGUCACAUACAGAGATT against SNRPD3, the median seed-adjusted z-score was -2.69 (active).
In the case of AAAGCAAGCUGUUACAAAATT against ACAT2, the median seed-adjusted z-score is reported as 1.25 (active).
With GCCGUGCUGAAGGCUCUAATT against KCNE3 the median seed-adjusted z-score was -1.33 (active).
In the case of GGCCGUGUACUGUAUCAUUTT against NUP93, the median seed-adjusted z-score is reported as 1.01 (active).
For CCAUGUUCAUCAAAACUCUTT against ARHGAP1, the median seed-adjusted z-score was -1.14 (active).
With CACUAACUGAUUUACAAGATT against UBE2J1 the median seed-adjusted z-score was -1.2 (active).
In the case of CUCCUGCCUUGAGCCCUUATT against GFRA4, the median seed-adjusted z-score is reported as -1.59 (active).
For CUAGAUAUCGUGGACCUCATT against PYDC1, the median seed-adjusted z-score was -1.44 (active).
In the case of ACAGCCGCAUGAACAAGGATT against B3GNT7, the median seed-adjusted z-score is reported as -1.05 (active).
For UGAGAGCCCUAUUCCAGUATT against UBASH3A, the median seed-adjusted z-score was -1.1 (active).
For GGAUUACGUAUCAGACAUATT against CNGA1, the median seed-adjusted z-score was -1.08 (active).
In the case of CGAGUUUGCUUGGUCAGAATT against SF3B1, the median seed-adjusted z-score is reported as -3.65 (active).
In the case of GCGCAUCUAUGAUGACGAUTT against UBA1, the median seed-adjusted z-score is reported as 1.34 (active).
With CGAUAUCAAGUGCACCAAATT against CAD the median seed-adjusted z-score was 2.37 (active).
In the case of GGAUGUAAGUUGUCCAAUATT against SUZ12, the median seed-adjusted z-score is reported as -1.65 (active).
With CACCAGGUCUGGAUAUUGATT against SF3A1 the median seed-adjusted z-score was -1.09 (active).
With GAGCUAGCGAAUAACCUUATT against DDX42 the median seed-adjusted z-score was -2.13 (active).
With CAAAGACUCUGGAAUGAAUTT against PRICKLE2 the median seed-adjusted z-score was -1.12 (active).
For GGAGCUCACUGACGAGAAUTT against POLR2C, the median seed-adjusted z-score was -2.95 (active).
In the case of GAAGCAGAGGACAACAUGATT against SNRPD3, the median seed-adjusted z-score is reported as -2.69 (active).
With GCUCCACCGAGAUUCCUGATT against TCEB1 the median seed-adjusted z-score was 1.08 (active).
For GCCCACAUGUUUAAGGACATT against KCTD9, the median seed-adjusted z-score was 1.31 (active).
